For experiment [1], the system named is XIP peptide (Xip251-270) binding. As to the kind of experiment: small-molecule binders of XIP peptide, primary screen, biochemical, small-molecule microarray, fluorescence 635/667 nm, 0.1 µg/mL protein (AID 1182). As to conditions: fluorescent protein binding, 635 nm, higher = more signal, called active from +8 up or from −8 down.
The next experiment relates to XIP peptide (Xip251-270). As to the kind of experiment: small-molecule binders of XIP peptide, primary screen, biochemical, small-molecule microarray, fluorescence 635/667 nm, 0.5 µg/mL protein (AID 1183). As to conditions: small-molecule microarray binding, fluorescence 635 nm; higher = more signal.
A short description of experiment [2]: Plasmodium falciparum growth inhibition, primary screen, strain 3D7, DAPI fluorescence, 100 nL (AID 1184).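 Further: parasites grown inside human red blood cells in medium with human serum.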 Conditions: P. falciparum 3D7 growth, 3 d, higher = more signal.
Experiment [3] has as its target Homeobox protein Hox-A13 (Mus musculus) (UniProt Q62424). As to the kind of experiment: inhibitors of HoxA13-DNA binding, primary screen, biochemical, fluorescence polarization, labeled oligonucleotide (AID 1185). As to conditions: 15 min, higher = more signal, called active from +8 up or from −8 down. On the technique in general: In fluorescence polarisation assays a small probe gives low polarisation when free and higher when bound to something large.

The nature of experiment [4]: inhibitors of hydroxyurea-induced Chk1 phosphorylation, primary screen, imaging, HeLa, phospho-Chk1 antibody, percent positive cells (AID 1186). As to conditions: hydroxyurea-induced phospho-Chk1 immunofluorescence imaging, higher = more signal.
Experiment [5] can be described thus: inhibitors of hydroxyurea-induced Chk1 phosphorylation, primary screen, imaging, HeLa, phospho-Chk1 nuclear intensity (AID 1187). Conditions: hydroxyurea-induced phospho-Chk1 immunofluorescence imaging, higher = more signal.

The structures appear in SMILES notation. Calls of active or inactive are those of the source. Unless noted, how the calls were made is not given here.

Chain of Homeobox protein Hox-A13 (Mus musculus) (Q62424 whole entry, looked up): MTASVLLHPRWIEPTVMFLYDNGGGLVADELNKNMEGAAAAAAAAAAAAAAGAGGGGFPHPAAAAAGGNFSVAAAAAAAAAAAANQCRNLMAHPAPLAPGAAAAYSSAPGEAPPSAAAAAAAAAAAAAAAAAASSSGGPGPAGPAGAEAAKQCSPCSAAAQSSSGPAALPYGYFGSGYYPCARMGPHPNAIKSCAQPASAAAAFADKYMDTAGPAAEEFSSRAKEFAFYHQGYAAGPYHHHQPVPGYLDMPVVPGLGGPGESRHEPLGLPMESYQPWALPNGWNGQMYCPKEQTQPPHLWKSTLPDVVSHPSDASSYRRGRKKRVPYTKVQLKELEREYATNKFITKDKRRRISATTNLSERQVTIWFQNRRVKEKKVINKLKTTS

In the case of `C[N+](C)(C)CCCC[C@@H]1NC(=O)[C@@H]2C[C@H](C(=O)NCCCCCN)[C@H](c3ccc(O)cc3)N2C1=O`, the composite z-score in experiment [1] was 0.941 (inactive); with XIP peptide (Xip251-270), 0.831. Besides, the z-score in experiment [2] is 0.117; in experiment [3], -0.32 (inactive); in experiment [4] it was -0.661 (inactive); in experiment [5], -0.154 (inactive).
As to `COc1ccc([C@H]2OC[C@@H]3CCC(=O)N32)cc1`, the composite z-score is 0.467 (inactive) in experiment [1] and 0.394 with XIP peptide (Xip251-270). Besides, the z-score in experiment [2] is 0.401; in experiment [3] it was 0.119 (inactive); in experiment [4], -0.208 (inactive); in experiment [5], -0.183 (inactive).
Consider `CCN(CC)c1ccc(N2CC=CC34O[C@@H]5/C=C\CCC(C)OC(=O)C5[C@H]3C(=O)N(CCCCCO)[C@@H]4C2=O)cc1` (stereo partly drawn), for which the composite z-score in experiment [1] is -0.474 (inactive); with XIP peptide (Xip251-270), 0.102. The z-score is -0.0194 in experiment [2], -5.39 (inactive) in experiment [3], 0.489 (inactive) in experiment [4] and 0.673 (inactive) in experiment [5].
Regarding `COc1ccc([Si](C)(C)[C@H]2[C@H](CCO)O[C@@]3(C(=O)N(Cc4ccccc4)c4ccc(N5CCCCC5=O)cc43)[C@@H]2C)cc1`, the composite z-score in experiment [1] was 0.391 (inactive); in the experiment with XIP peptide (Xip251-270), 0.686. The z-score is -1.67 in experiment [2], -5.2 (inactive) in experiment [3], -1.39 (inactive) in experiment [4] and -0.713 (inactive) in experiment [5].
With `CCCC[C@H]1C[C@@H]1[C@@H]1N(P(=O)(c2ccccc2)c2ccccc2)C[C@@](O)(c2ccccc2)CC12CC2`, the composite z-score in experiment [1] was -0.0646 (inactive); with XIP peptide (Xip251-270) it was -0.0749. The z-score in experiment [2] was -1.22; in experiment [3], -2.37 (inactive); in experiment [4] it was 0.0682 (inactive); in experiment [5] it was 0.228 (inactive).
Take `COc1cc(OC)c(C(O)C2C=CC3C(=O)NC(=O)C3N2Nc2ccccn2)cc1Br` (stereo not drawn): the composite z-score was 0.654 (inactive) in experiment [1] and 0.448 with XIP peptide (Xip251-270). Further, the z-score is 0.776 in experiment [2], -1.28 (inactive) in experiment [3], -0.143 (inactive) in experiment [4] and -0.266 (inactive) in experiment [5].
For the compound `Cc1ccc(S[C@]2(C(=O)O)CC(=O)N(Cc3ccccc3C(F)(F)F)[C@@H]2c2ccc(CO)cc2I)cc1`, the composite z-score in experiment [1] was 0.397 (inactive); in the experiment with XIP peptide (Xip251-270) it was 0.773. The z-score in experiment [2] was 0.182; in experiment [3], -2.74 (inactive); in experiment [4], -0.157 (inactive); in experiment [5] it was 0.408 (inactive).
On to `C=CCOC(=O)[C@H]1[C@@H]2C(=O)O[C@@H](c3ccccc3)[C@@H](c3ccccc3)N2[C@@H](c2ccc(OCCOC(=O)[C@H]3C[C@H]4C(=O)N[C@@H](CCCCN(C)C)C(=O)N4[C@H]3c3cccc(OCCO)c3)cc2)[C@]12C(=O)Nc1ccc(I)cc12`, for which the composite z-score in experiment [1] is 0.718 (inactive); in the experiment on XIP peptide (Xip251-270) it was 0.634. For the same compound, the z-score in experiment [2] was -0.355; in experiment [3] it was 5.48 (inactive); in experiment [4], -0.187 (inactive); in experiment [5] it was 0.0593 (inactive).
Consider `O=C1NC(=O)C2C1C=CC(C(O)c1ccc(I)cc1)N2Nc1ccc(Cl)cc1Cl` (stereo not drawn), for which the composite z-score in experiment [1] is 0.9 (inactive); in the experiment on XIP peptide (Xip251-270), 0.284. The z-score in experiment [2] is 0.692; in experiment [3], -3.94 (inactive); in experiment [4] it was 0.0215 (inactive); in experiment [5], 0.33 (inactive).
For `COc1ccccc1CN1C(=O)c2ccccc2[C@@]2(Cc3ccccc3N(CCCN(C)C)C2=O)[C@@H]1c1ccc(CO)cc1`, the figures for the composite z-score (in experiment [1]; in the experiment with XIP peptide (Xip251-270)) were 0.0228 (inactive) and 0.216, respectively. For the same compound, the z-score in experiment [2] is -1.3; in experiment [3] it was 1.78 (inactive); in experiment [4] it was -0.481 (inactive); in experiment [5] it was -0.454 (inactive).
In the case of `CC(=O)Nc1cc(Br)ccc1C(=O)NCc1ccccc1`, the composite z-score in experiment [1] is 0.137 (inactive); in the experiment on XIP peptide (Xip251-270), 0.201. Moreover, the z-score was 1.3 in experiment [2], -0.77 (inactive) in experiment [3], 0.0852 (inactive) in experiment [4] and 0.516 (inactive) in experiment [5].
Turning to `O=C1NC(=O)C2C1C=CC(C(O)C1CC=CCC1)N2Nc1ccccn1` (stereo not drawn), the composite z-score was 0.467 (inactive) in experiment [1] and 0.362 in the experiment with XIP peptide (Xip251-270). Further, the z-score was 0.45 in experiment [2], -0.315 (inactive) in experiment [3], 0.113 (inactive) in experiment [4] and -0.22 (inactive) in experiment [5].
On to `CO[C@H]1O[C@H](CO)[C@@H](OC(=O)Nc2cccc(F)c2)[C@H](OC(=O)Nc2ccccc2)[C@H]1OC(=O)Nc1ccccc1`, for which the composite z-score in experiment [1] was 0.879 (inactive); with XIP peptide (Xip251-270), 0.882. In addition, the z-score in experiment [2] was -2.38; in experiment [3] it was -5.97 (inactive); in experiment [4], -0.357 (inactive); in experiment [5], 0.161 (inactive).
As for `CCCC=C(CCC)[C@@H](NC(=O)OCC(C)C)c1ccccc1`, the composite z-score in experiment [1] was -0.0053 (inactive); with XIP peptide (Xip251-270), 0.45. Moreover, the z-score in experiment [2] is -1.02; in experiment [3] it was 2.97 (inactive); in experiment [4], 0.714 (inactive); in experiment [5], 0.115 (inactive).
Consider `C#CCN(C/C=C/c1ccccc1)[C@H](CO)c1ccccc1`, for which the results for the composite z-score (in experiment [1]; in the experiment with XIP peptide (Xip251-270)) were -0.333 (inactive) and -0.384, respectively. For the same compound, the z-score is -0.213 in experiment [2], -6.53 (inactive) in experiment [3], -0.209 (inactive) in experiment [4] and -0.753 (inactive) in experiment [5].
Turning to `C#CCNCc1ccccc1`, the composite z-score in experiment [1] is -0.609 (inactive); with XIP peptide (Xip251-270), 0.118. Also, the z-score in experiment [2] was -0.158; in experiment [3], -0.0595 (inactive); in experiment [4] it was 0.213 (inactive); in experiment [5], -0.392 (inactive).
As to `CCOC(=O)C1=CCC(c2ccc(F)cc2)N(S(=O)(=O)c2ccc(C)cc2)C1` (stereo not drawn), the composite z-score in experiment [1] is 0.428 (inactive); in the experiment with XIP peptide (Xip251-270), 0.298. The z-score in experiment [2] is 0.217; in experiment [3], -2.03 (inactive); in experiment [4], 0.447 (inactive); in experiment [5], -0.996 (inactive).
For the compound `O=C1[C@H]2C=C(I)[C@H](C[C@@H]2OCCCCO)[C@@]12CO2`, the values for the composite z-score (in experiment [1]; in the experiment on XIP peptide (Xip251-270)) were -0.294 (inactive) and -0.425, respectively. For the same compound, the z-score in experiment [2] is 1.1; in experiment [3], -1.94 (inactive); in experiment [4], 0.239 (inactive); in experiment [5] it was -0.203 (inactive).

Source of the values: PubChem BioAssay.
